The values that follow come from PubChem BioAssay (NCATS).

Inconclusive results are not listed. Activity calls are given as the source filed them. Unless noted, calls come from the whole dose curve; as a rule, active = well fitted curve in the direction sought with a large enough effect; inconclusive = small, poorly fitted or top-dose-only effect, or another doubt; inactive = no such curve, though single readings can be large; an effect the other way counts as inactive or inconclusive.

Assay [1] concerns the target Methanococcus maripaludis chaperonin (MmCpn) (UniProt Q6LX38). Description: High-Throughput Screening for Modulators of Cytosolic Chaperonin Activity: MmCpn Primary Screen (AID 488978).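 Note: 50 nM MmCpn enzyme hydrolysing 30 µM ATP at 37 °C; 0% is about no effect.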 The method in brief: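 Measures ATPase turnover of the M. maripaludis chaperonin (50 nM final) against 30 uM ATP over 10 min at 37C, with compound added 5 min beforehand at room temperature. ADP is quantified by HTRF immunodetection.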

In assay [2] the target is Transient receptor potential cation channel subfamily V member 1 (Homo sapiens) (UniProt Q8NER1). Description: HTS Assay for Compounds that Act as Enhancers of the Vanilloid Receptor 1 (AID 488979). Note: 0% is about no effect. In short, it runs like this:
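TRPV1 cells loaded with Fluo-8 calcium dye; compound added and Ca2+ signal (ex 480/em 520 nm) followed 3 min, then capsaicin at EC20 added and read 2 more min to detect enhancement.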

In assay [3] the target is Thyrotropin receptor (Homo sapiens) (UniProt P16473). Nature of the assay: qHTS Assay for Antagonists of the Thyroid Stimulating Hormone Receptor (AID 488980). Note: series mostly up to about 58 µM; 0% is about no effect. In short, it runs like this:
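Cells expressing human TSHR (HEK293) are dispensed in HBSS/HEPES containing 70 uM RO 20-1724, compound is added, then TSH at EC80 (4 nM final). Antibody in lysis buffer follows, 30 minutes at room temperature before HTRF detection.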
(In qHTS, concentration-response curves come from the screen itself.)

Assay [4] has as its target D(1A) dopamine receptor (Homo sapiens) (UniProt P21728). Description: HTS Assay for Allosteric Agonists of the Human D1 Dopamine Receptor: Primary Screen for Agonists (AID 488981). Note: 0% is about no effect. The method in brief: (§1)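 Tetracycline-induced HEK293 Trex D1 cells with forced coupling to calcium, loaded with no-wash calcium dye; kinetic fluorescence read 180 s after compound addition for agonism, then a further 180 s after an EC20 dopamine challenge for potentiation.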

Assay [5] shares this target. Description: HTS Assay for Allosteric Agonists of the Human D1 Dopamine Receptor: Primary Screen for Potentiators (AID 488982). Note: 0% is about no effect. In short, it runs like this:
as §1

The target is the same in assay [6]. Nature of the assay: HTS Assay for Allosteric Agonists of the Human D1 Dopamine Receptor: Primary Screen for Antagonists (AID 488983).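 Note: calcium flux response to an EC80 dopamine challenge measured with no-wash dye; nearly all actives have a fitted effect of over 65% in size.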 Note: potency is the fitted concentration of half-maximal effect. The method in brief: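 Screening of inducible HEK293 T-REx D1 cells: compound first, EC80 dopamine 180 s later, each phase read kinetically for calcium over 180 s.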
Assay [7] is described as follows: Nrf2 qHTS screen for inhibitors: Validation (AID 493153; active = well fitted inhibition curve with a large enough effect in the main read-out, with a control signal flat, not every such curve was filed as active). As to conditions: Potency: luciferase luminescence; viability change: measured here: cytotoxicity max response. In short, it runs like this: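 Dose-response validation uses reporter A549 cells with firefly luciferase under an antioxidant response element. Compounds stay on cells 18-24 h at 37°C, and luminescence indicates Nrf2-driven transcription.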

A short description of assay [8]: qHTS for Inhibitors of Cell Surface uPA Generation: Validation Assay (AID 493164).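 Note: RAW 264.7 macrophage cells exposed to compound for 18 h; 0% is about no effect.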 The method in brief:
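RAW 264.7, 4000 cells/well, o/n plating; cpd 7-pt 1:5 dilution 2.45 nM–38.3 uM final; 18 h, 37 C/5% CO2; ATP-Lite, 5 s luminescence exposure.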

The target of assay [9] is Galactokinase (Homo sapiens) (UniProt P51570). Description: qHTS Validation Assay for Inhibitors of Human Galactokinase (GALK) (AID 493189). Note: 0% is about no effect. In short, it runs like this: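 Compounds were pin-transferred into ATP buffer, then GALK-galactose mix was added (final 5 nM enzyme, 100 uM galactose, 35 uM ATP). After 1 h at room temperature, remaining ATP was measured luminescently.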
Chain of Galactokinase (Homo sapiens) (P51570 whole entry, looked up): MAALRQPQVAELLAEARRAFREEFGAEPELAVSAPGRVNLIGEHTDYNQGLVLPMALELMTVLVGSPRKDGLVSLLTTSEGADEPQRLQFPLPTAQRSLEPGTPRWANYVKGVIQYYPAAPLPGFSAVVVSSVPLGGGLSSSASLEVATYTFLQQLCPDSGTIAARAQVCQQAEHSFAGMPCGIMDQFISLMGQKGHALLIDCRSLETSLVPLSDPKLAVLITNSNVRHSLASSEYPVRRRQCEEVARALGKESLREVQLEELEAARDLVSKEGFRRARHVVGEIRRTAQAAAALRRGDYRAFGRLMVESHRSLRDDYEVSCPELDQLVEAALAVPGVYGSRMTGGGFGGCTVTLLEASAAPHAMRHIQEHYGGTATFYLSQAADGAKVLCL

A short description of assay [10]: Validation screen for small molecules that induce DNA re-replication in SW480 colon adenocarcinoma cells (AID 504364). Note: 0% is about no effect. The method in brief: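 Cells are treated 48 hr with test compound, stained 40 min with Hoechst at 37 C, and scanned for nuclear fluorescence; compounds inducing re-replication increase nuclei with elevated intensity.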
In assay [11] the target is Peptidyl-prolyl cis-trans isomerase NIMA-interacting 1 (Homo sapiens) (UniProt Q13526). Description: qHTS Validation Assay to Find Inhibitors of Pin1 (AID 504536; active = well fitted inhibition curve with a large enough effect in the polarisation, with a control signal flat, not every such curve was filed as active; the % refers to the polarisation;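 note: 0% = full Pin1 enzyme wells and -100% = no-enzyme wells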). In short, it runs like this:
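Fluorescence polarization competition: compounds (titration) displace HiFluor-488-labeled Pin1-1b peptide from Pin1 (0.3 uM final) in pH 7.5 HEPES buffer with DTT, 10 min at room temperature; %Activity normalized to no-enzyme wells, curves fitted.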

Assay [12] addresses Phosphoglycerate kinase, glycosomal (Trypanosoma brucei brucei) (UniProt P07378). Nature of the assay: qHTS Validation Assay to Find Inhibitors of Phosphoglycerate Kinase (AID 504547).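 Note: control wells lack PGK and mark full inhibition.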 In short, it runs like this:
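PGK activity was coupled to GAPDH (100nM final), which generates the unstable substrate 1,3-bisphosphoglycerate in-well. Reactions ran 60 minutes at room temperature in 100mM TEA pH 7.6, 5mM MgCl2, 0.01% Tween-20, then Kinase-Glo Plus luminescence was read.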

In assay [13] the target is ATPase family AAA domain-containing protein 5 (Homo sapiens) (UniProt Q96QE3). Description: Validation screen for small molecules that inhibit ELG1-dependent DNA repair in human embryonic kidney (HEK293T) cells expressing luciferase-tagged ELG1 (AID 493107).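 Note: cells co-treated with the DNA-damaging agent 5-fluorouridine alongside compound; series mostly up to about 46 µM; % is set by controls: 0 for no effect and ±100 for the full control effect; inhibitors lower the ELG1-luciferase luminescence signal; nearly all actives have a fitted effect of over 70% in size.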 In short, it runs like this:
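Quantitative HTS in HEK293T cells carrying luciferase-tagged ELG1, stimulated with 5-fluorouridine alongside compound for 16 hr. Loss of luciferase signal marks inhibition of ELG1 response.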

The target in assay [14] is Thyrotropin-releasing hormone receptor (Homo sapiens) (UniProt P34981). Nature of the assay: qHTS for Small Molecule Agonists and Allosteric Enhancers of Human TRH Receptor: Validation Screen for Agonists (AID 493127;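 active = calcium activation more than 3 SD above the typical response in the agonist read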;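 note: intracellular calcium rise by fluo-8 fluorescence before TRH EC20 addition; 0% is about no effect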). The settings on record: TRH receptor agonist cell assay; at 2 µM; stronger effect = higher value. The method in brief:
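Gq-coupled calcium mobilization in TRHR cells after compound addition, monitored kinetically with fluo-8 dye on an FDSS reader.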

A short description of assay [15]: qHTS for Inhibitors of ATXN expression: Validation of Cytotoxic Assay (AID 588349).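 Note: cells exposed to compound for 72 hr; % is set by controls: 0 for no effect and ±100 for the full control effect.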 In short, it runs like this: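 HEK293, compound dose series, 72 hr / 37 degrees C; viability via CellTiter Glo (intracellular ATP).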
Assay [16] in a line: Validation screen for small molecules that induce genotoxicity in human embryonic kidney (HEK293T) cells expressing luciferase-tagged ELG1 (AID 493106). Note: 0% is about no effect. In short, it runs like this: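 Reporter-gene quantitative HTS in HEK293T cells carrying luciferase-tagged ELG1, whose level climbs under genotoxic stress. Compound exposure lasts 16 hr at 37 °C before luciferase detection.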

Assay [17] deals with phosphoglycerate mutase (Leishmania major) (UniProt Q4Q090). Nature of the assay: qHTS Validation Assay to Find Inhibitors of Phosphoglycerate Mutase (AID 504548).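 Note: end-point luminescence from Kinase-GloPlus after the PGAM reaction; series mostly up to about 58 µM; % is set by controls: 0 for no effect and ±100 for the full control effect.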 The method in brief:
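L. major PGAM (1.25nM final) was added to substrate buffer and pinned compound, incubated 45 minutes at room temperature, then Kinase-GloPlus added; luminescence read after 10 minutes. Buffer: 100 mM TEA pH 7.6, 5 mM MgCl2, 0.01% Tween-20.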

Assay [18] addresses Ubiquitin carboxyl-terminal hydrolase 1 (Homo sapiens) (UniProt O94782). Description: Inhibitors of USP1/UAF1: Pilot qHTS (AID 504865).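 Note: rhodamine fluorescence freed from ubiquitin-rhodamine substrate followed over time; top concentration of the series differs between compounds; % is set by controls: 0 for no effect and ±100 for the full control effect; nearly all actives have a fitted effect of over 35% in size.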 The method in brief:
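Kinetic fluorescence assay: 1nM USP1/UAF1, 15 min compound preincubation, then 150nM Ub-Rho; 480/540 nm.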

Assay [19] has as its target ATP-dependent 6-phosphofructokinase (Trypanosoma brucei brucei) (UniProt O15648). Nature of the assay: qHTS Assay to Find Inhibitors of T. brucei phosphofructokinase: hit validation (AID 492961).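 Note: luminescence reports ADP formed as PFK phosphorylates fructose-6-phosphate with ATP; series mostly up to about 51 µM; % is set by controls: 0 for no effect and ±100 for the full control effect.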 In short, it runs like this: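 Compounds titrated; %activity normalized to 0x and 1x enzyme controls, curve-fitted. Readout: ADP-Glo luminescence after 45 min room-temperature reaction of 1.25 nM PFK, 0.1 mM ATP, 0.5 mM F6P, pH 8.0.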

Chain of Ubiquitin carboxyl-terminal hydrolase 1 (Homo sapiens) (O94782 whole entry, looked up): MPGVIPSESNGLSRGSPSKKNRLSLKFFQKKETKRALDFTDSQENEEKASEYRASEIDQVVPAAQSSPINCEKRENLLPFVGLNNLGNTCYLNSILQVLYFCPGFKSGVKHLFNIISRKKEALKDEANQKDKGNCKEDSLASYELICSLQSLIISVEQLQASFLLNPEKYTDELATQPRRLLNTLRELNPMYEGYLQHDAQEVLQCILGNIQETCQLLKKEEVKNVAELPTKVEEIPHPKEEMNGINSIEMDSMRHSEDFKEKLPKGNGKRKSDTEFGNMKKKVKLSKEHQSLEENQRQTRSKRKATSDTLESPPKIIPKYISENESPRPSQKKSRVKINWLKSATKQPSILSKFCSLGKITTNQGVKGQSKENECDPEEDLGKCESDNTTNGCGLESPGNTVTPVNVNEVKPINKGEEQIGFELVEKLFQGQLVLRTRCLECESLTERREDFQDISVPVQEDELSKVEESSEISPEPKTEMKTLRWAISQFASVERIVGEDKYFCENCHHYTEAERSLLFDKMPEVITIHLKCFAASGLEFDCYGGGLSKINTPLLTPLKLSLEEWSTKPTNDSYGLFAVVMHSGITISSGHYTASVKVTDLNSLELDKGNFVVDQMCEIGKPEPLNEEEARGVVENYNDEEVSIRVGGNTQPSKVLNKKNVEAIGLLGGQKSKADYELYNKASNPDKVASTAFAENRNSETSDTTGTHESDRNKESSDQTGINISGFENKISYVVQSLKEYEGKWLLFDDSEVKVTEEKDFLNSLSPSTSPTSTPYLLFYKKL
Chain of Transient receptor potential cation channel subfamily V member 1 (Homo sapiens) (Q8NER1 whole entry, looked up): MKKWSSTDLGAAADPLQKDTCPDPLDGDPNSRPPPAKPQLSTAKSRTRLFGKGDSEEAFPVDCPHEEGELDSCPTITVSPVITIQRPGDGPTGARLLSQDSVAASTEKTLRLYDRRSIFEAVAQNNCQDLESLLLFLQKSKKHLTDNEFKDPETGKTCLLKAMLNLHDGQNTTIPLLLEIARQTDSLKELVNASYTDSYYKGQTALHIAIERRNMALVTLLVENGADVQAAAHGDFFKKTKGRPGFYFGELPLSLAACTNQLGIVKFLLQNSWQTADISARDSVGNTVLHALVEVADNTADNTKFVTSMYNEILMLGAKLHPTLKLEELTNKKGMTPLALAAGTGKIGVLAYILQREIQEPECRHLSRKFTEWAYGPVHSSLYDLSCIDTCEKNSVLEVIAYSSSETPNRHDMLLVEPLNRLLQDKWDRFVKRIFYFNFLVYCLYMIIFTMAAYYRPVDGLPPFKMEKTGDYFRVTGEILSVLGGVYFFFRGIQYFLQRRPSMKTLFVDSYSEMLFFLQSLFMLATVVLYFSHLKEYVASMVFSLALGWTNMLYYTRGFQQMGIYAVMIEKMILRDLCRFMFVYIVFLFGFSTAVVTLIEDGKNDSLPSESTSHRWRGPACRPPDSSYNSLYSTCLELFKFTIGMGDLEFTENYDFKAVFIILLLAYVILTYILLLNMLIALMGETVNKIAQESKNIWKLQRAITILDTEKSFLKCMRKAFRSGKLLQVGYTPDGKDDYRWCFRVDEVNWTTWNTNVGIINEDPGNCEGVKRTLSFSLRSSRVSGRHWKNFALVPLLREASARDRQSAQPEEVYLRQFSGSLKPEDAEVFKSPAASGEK
Chain of Phosphoglycerate kinase, glycosomal (Trypanosoma brucei brucei) (P07378 whole entry, looked up): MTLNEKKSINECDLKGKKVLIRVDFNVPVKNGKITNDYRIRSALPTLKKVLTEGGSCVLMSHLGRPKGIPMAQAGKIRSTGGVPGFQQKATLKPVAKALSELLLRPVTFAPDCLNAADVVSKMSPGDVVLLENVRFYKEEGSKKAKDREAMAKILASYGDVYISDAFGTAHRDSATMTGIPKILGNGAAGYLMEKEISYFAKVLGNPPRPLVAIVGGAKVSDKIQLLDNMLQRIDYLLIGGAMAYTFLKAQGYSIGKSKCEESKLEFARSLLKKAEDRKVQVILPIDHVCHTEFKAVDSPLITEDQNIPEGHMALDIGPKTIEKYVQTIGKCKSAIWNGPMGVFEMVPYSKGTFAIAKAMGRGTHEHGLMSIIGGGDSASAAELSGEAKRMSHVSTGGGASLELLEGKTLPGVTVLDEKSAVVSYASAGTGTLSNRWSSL
Chain of Thyrotropin receptor (Homo sapiens) (P16473 whole entry, looked up): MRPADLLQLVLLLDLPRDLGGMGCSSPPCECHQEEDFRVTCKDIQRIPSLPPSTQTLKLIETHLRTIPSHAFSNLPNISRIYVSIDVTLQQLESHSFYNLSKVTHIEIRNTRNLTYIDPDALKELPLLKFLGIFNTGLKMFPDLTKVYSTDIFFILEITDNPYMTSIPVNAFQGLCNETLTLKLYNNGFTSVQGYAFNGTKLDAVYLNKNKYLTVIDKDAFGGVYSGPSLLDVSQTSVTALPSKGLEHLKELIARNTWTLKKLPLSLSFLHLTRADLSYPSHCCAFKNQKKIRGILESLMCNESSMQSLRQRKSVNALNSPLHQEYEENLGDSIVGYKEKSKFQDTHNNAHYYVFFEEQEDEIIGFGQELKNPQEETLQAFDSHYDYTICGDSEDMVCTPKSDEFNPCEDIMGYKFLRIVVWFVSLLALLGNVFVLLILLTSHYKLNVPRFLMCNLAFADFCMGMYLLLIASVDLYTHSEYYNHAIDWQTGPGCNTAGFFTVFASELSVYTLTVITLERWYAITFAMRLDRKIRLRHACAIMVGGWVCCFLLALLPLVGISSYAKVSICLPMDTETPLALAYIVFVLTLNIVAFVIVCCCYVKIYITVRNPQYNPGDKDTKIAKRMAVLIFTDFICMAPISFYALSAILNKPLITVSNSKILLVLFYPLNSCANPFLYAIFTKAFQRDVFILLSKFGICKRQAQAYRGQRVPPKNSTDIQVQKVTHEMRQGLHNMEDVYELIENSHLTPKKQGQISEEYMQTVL
Chain of D(1A) dopamine receptor (Homo sapiens) (P21728 whole entry, looked up): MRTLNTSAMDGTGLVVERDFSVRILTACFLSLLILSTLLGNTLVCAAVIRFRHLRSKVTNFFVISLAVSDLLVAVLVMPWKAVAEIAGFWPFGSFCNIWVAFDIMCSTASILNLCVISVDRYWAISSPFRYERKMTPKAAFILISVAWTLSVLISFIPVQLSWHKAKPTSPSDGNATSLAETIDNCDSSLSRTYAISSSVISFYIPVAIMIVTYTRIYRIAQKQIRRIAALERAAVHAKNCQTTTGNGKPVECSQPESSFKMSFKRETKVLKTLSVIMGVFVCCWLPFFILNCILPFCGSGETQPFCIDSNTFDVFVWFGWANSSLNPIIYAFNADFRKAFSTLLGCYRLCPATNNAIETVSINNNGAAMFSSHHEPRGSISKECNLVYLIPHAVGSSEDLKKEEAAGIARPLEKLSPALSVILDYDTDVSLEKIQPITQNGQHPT
Chain of Methanococcus maripaludis chaperonin (MmCpn) (Q6LX38 1-543): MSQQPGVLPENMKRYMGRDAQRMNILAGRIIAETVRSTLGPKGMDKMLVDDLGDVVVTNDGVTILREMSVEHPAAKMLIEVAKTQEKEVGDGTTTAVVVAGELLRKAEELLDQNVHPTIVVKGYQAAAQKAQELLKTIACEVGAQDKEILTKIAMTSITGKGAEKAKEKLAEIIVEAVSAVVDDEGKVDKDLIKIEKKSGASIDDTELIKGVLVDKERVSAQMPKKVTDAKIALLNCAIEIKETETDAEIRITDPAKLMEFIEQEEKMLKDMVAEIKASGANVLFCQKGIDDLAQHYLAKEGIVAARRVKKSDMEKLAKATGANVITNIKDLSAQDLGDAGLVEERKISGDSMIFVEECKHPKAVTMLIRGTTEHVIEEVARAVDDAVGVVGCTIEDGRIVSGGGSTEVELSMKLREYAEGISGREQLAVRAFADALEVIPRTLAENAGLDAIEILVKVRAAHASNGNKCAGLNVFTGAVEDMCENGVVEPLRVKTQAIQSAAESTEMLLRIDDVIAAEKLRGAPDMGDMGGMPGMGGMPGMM
Chain of Peptidyl-prolyl cis-trans isomerase NIMA-interacting 1 (Homo sapiens) (Q13526 whole entry, looked up): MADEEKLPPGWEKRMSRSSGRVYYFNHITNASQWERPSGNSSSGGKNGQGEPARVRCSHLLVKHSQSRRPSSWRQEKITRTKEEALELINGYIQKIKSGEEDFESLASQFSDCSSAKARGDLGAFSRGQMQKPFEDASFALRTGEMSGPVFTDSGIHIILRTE
Chain of Thyrotropin-releasing hormone receptor (Homo sapiens) (P34981 whole entry, looked up): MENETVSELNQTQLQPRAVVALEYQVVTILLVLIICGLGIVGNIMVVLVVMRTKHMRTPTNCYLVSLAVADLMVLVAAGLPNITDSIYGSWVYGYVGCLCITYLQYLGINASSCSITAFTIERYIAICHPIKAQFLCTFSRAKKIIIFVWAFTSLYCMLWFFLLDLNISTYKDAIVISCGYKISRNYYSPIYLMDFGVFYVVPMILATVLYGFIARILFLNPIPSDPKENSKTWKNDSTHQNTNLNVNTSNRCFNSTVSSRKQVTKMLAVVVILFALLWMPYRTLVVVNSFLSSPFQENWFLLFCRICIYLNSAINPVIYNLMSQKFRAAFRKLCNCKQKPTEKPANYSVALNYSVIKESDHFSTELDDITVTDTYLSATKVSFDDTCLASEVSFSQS

Consider `COc1ccccc1N1CCN(CC(O)COc2cccc3ccccc23)CC1` (stereo not drawn), for which the molecule was called inactive in [1], in assay [2], in [3] and in assay [8]. Further, the Potency entry in assay [4], in assay [5], in assay [6], in [7], in assay [9] and in [10] was “inactive” throughout. The Potency entry in assay [11] and in [12] was “inactive” in each case. In [7], the viability change is -28.8%.

As for `Cn1ccc2cc3c(cc21)CCN3C(=O)Nc1cccnc1`, the outcome in [1], in assay [2], in assay [3], in assay [8] and in assay [15] was inactive. The Potency entry in assay [4], in [5], in assay [13], in assay [7], in assay [9] and in assay [10] was “inactive” in each case. Also, the Potency result in assay [11] was “inactive”. In addition, in assay [14], the activation is 0.875% (inactive). Moreover, in assay [7], the viability change is -2.16%.

Regarding `O=C(c1ccc(F)cc1)C1CCN(CCn2c(=O)[nH]c3ccccc3c2=O)CC1`, the result in assay [1], in assay [2], in assay [3], in assay [8], in assay [17] and in assay [15] was inactive. Further, the Potency result in [5], in [16], in assay [13], in [7], in assay [9] and in assay [10] was “inactive” in each case. The Potency result in assay [11] and in assay [18] was “inactive” each time. The Potency in assay [6] is 5.62 µM (active). In assay [7], the viability change is 2.61%.

Regarding `NC(=O)OCC(COC(N)=O)c1ccccc1`, the molecule was classed as inactive in assay [1], in [2], in assay [3], in assay [8] and in assay [15]. In addition, the Potency result in assay [4], in assay [5], in assay [6], in assay [13], in [7] and in assay [9] was “inactive” throughout. The Potency result in assay [10], in [11], in assay [12] and in assay [18] was “inactive” throughout. Moreover, in assay [14], the activation was 0.5% (inactive). In assay [7], the viability change stood at 2.5%.

On to `N[C@@H](Cc1c[nH]c2ccc(O)cc12)C(=O)O`, for which the molecule was classed as inactive in [1], in assay [2], in assay [3], in assay [8] and in assay [15]. In addition, the Potency entry in assay [4], in [5], in assay [6], in [19], in assay [13] and in [7] was “inactive” throughout. Also, the Potency entry in [9], in assay [10], in assay [11], in [12] and in assay [18] was “inactive” each time. Besides, the activation in assay [14] is 0.125% (inactive). In addition, the viability change in [7] is -8.24%.

On to `CCc1cccc2c3c([nH]c12)C(CC)(CC(=O)O)OCC3` (stereo not drawn), for which the outcome in assay [1], in assay [2], in assay [3], in assay [8], in [17] and in assay [15] was inactive. In addition, the Potency result in assay [4], in assay [5], in [6], in assay [16], in [13] and in assay [7] was “inactive” throughout. In addition, the Potency result in assay [9], in assay [10], in [11], in assay [12] and in assay [18] was “inactive” each time. For the same molecule, the viability change in assay [7] was -5.62%.

Turning to `CC(COc1ccccc1)N(CCCl)Cc1ccccc1` (stereo not drawn), the molecule was classed as inactive in assay [1], in assay [2], in assay [3], in [8] and in [15]. Besides, the Potency entry in assay [5], in [6], in assay [16], in assay [13], in assay [9] and in assay [10] was “inactive” in each case. In addition, the Potency result in assay [11] was “inactive”.

As to `Nc1ccn([C@H]2CC[C@@H](CO)O2)c(=O)n1`, the outcome in assay [1], in assay [2], in assay [3], in [8] and in assay [15] was inactive. In addition, the Potency result in assay [5], in assay [6], in assay [13], in assay [7], in [9] and in [10] was “inactive” in each case. Besides, the Potency result in assay [11] and in [18] was “inactive” in each case. The activation in assay [14] was 0.938% (inactive). Further, the viability change in [7] is -1.24%.
